# High-throughput results deposited in PubChem BioAssay by National Center for Advancing Translational Sciences (NCATS).
# Pol eta inh – DNA polymerase eta (human) inhibition. Q9Y253. Potency, µM (top dose mostly 114 µM), without a hit: at the highest dose activity change, negative = inhibition, most hits filed as inhibitors. 1.2% of 390,000 active. recombinant Pol eta, fluorescent DNA replication assay; note: % is set by controls: 0 for no effect and ±100 for the full control effect
#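 Pol eta at 10 nM preincubated with compounds 15 min at room temperature; reaction started with fluorescent substrate (50 nM final) and read kinetically at 0 and 10 min.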
# L3MBTL1 block – inhibitors of human L3MBTL1; Q9Y468; AlphaScreen L3MBTL1–H3K9me1 peptide binding; Potency, µM (titrated, usually from 57.1 µM), for inactives: top-dose activity, negative = inhibition, most hits filed as inhibitors; 0.66% of 230,000 active; AID 485360; note: % is set by controls: 0 for no effect and ±100 for the full control effect; nearly all actives have a fitted effect of over 60% in size
# Target sequence (Q9Y468 whole entry, looked up): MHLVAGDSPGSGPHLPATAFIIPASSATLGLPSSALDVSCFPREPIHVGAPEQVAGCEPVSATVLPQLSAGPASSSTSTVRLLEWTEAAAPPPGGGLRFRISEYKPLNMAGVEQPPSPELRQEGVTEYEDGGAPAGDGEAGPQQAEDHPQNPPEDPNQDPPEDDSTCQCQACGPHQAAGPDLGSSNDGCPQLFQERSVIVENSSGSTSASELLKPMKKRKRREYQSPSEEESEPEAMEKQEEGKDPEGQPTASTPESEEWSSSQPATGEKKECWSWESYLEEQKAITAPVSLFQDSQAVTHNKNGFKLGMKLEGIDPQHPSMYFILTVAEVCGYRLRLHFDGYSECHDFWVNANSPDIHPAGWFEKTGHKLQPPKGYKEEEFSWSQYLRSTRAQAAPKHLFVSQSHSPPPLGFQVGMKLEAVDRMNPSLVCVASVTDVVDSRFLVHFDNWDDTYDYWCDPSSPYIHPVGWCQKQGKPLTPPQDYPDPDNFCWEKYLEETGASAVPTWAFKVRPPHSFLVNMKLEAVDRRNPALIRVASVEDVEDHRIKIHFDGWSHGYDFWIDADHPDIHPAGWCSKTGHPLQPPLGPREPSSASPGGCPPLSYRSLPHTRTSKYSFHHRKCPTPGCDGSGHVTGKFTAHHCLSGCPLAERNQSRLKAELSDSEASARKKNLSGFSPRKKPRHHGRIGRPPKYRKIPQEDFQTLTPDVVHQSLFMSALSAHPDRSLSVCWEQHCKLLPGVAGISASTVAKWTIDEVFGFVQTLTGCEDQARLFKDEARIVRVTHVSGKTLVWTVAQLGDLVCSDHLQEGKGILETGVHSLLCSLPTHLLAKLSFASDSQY
#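 L3MBTL1 (50 nM) pre-complexed 30 min with biotinylated H3(1-15)K9me1 peptide (75 nM), then compounds added for 30 min at room temperature; AlphaScreen streptavidin donor/nickel chelate acceptor beads (10 ug/mL final) read after 30 min dark incubation.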
# POLB inh – blocks human DNA polymerase beta activity. P06746. Pol beta primer extension/strand displacement, fluorescence kinetic. Potency, µM (doses to about 114 µM), for inactives: at the top dose activity change, negative = inhibition, most hits filed as inhibitors. 1.3% of 340,000 active. AID 485314; note: % is set by controls: 0 for no effect and ±100 for the full control effect
#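 Kinetic readout of DNA synthesis with strand displacement by Pol beta. Compound and 10 nM enzyme sit 15 min at room temperature; 50 nM substrate starts the reaction, read immediately and at 10 min.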
# APE1 inh-1 – blocks human APE1 abasic DNA cleavage; recombinant APE1, TAMRA/BHQ-2 abasic DNA cleavage fluorescence; P27695; Potency, µM (series often up to 65.8 µM), inactives show at the highest dose activity change, negative = inhibition, actives largely listed as inhibitors; 0.35% of 350,000 active; AID 2517;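 note: plate controls were vehicle for no effect and reference inhibitor for full effect; nearly all actives have a fitted effect of over 55% in size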
#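 Kinetic fluorescence read (525 ex/598 em nm, three reads 60 s apart) of AP-site incision; signal = third minus first read. Enzyme 0.75 nM, dual-labelled THF duplex 50 nM, compound preincubation 15 min RT.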
# POLI inh – DNA polymerase iota (human) inhibition; Q9UNA4; Pol iota fluorescent replication assay, 10 min; Potency, µM (series often up to 115 µM), for the others: at the top dose activity, negative = inhibition, most hits filed as inhibitors; 1% of 390,000 active; AID 588590
#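 Pol iota at 10 nM preincubated 15 min with compounds at room temperature; reaction started with fluorescent substrate, 50 nM final. Fluorescence read kinetically at 0 and 10 min; buffer-only wells as negative control.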
# Pol kappa inh – blocks human DNA polymerase kappa activity. Q9UBT6. purified Pol kappa, fluorescent DNA synthesis assay, 10 min. Potency, µM (highest dose often 107 µM), inactives show top-dose activity, negative = inhibition, hits mostly inhibitors. 0.53% of 400,000 active. AID 588579; note: % is set by controls: 0 for no effect and ±100 for the full control effect
#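 Enzyme at 10 nM met test compounds for 15 min at room temperature. Substrate addition (50 nM final) began the reaction, which was monitored by fluorescence at 0 and 10 min.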
# DNA dye displace – displaces fluorescent dye from DNA, flagging APE1 artifacts; Potency, µM (titrated, usually from 28.5 µM), without a hit: top-dose activity change, negative = inhibition, hits mostly inhibitors; 7% of 480 active; shares compounds with APE1 inh-1; DNA fluorescent dye displacement counterscreen, fluorescence;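 note: loss of thiazole orange fluorescence as the dye is displaced from duplex DNA; 0% = ThO with dsDNA and no compound and -100% = ThO without dsDNA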
# EndoIV counter – Endo IV (E. coli) inhibition counter-screen. AID 2565. E. coli Endo IV, fluorogenic AP-site DNA cleavage. 4% of 560 active. shares compounds with APE1 inh-1. Potency, µM (series often up to 27.1 µM), without a hit: at the highest dose activity change, negative = inhibition, usual class: inhibitors;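 note: plate controls were uninhibited enzyme wells for no effect and no enzyme buffer wells for full effect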
# APE1 inh-2 – confirmation of inhibitors of human APE1 endonuclease | Potency, µM (doses to about 57.1 µM), for inactives: at the top dose activity change, negative = inhibition, actives largely listed as inhibitors | AID 2572 | shares compounds with APE1 inh-1 | purified APE1, fluorogenic abasic-site DNA cleavage | 44% of 750 active; note: % is set by controls: 0 for no effect and ±100 for the full control effect; nearly all actives have a fitted effect of over 30% in size
# APE1 FP – compounds that displace a DNA probe from human APE1 | shares compounds with APE1 inh-1 | APE1 binding to TAMRA-labelled double-stranded DNA, fluorescence polarization displacement | Potency, µM (highest dose often 28.5 µM), for inactives: at the highest dose activity, negative = inhibition, usual class: inhibitors | 7% of 480 active; note: % is set by controls: 0 for no effect and ±100 for the full control effect
# * marks the source's active call; other numbers are inactive results; i = inactive; ? = inconclusive; . = no result shown; [ ] = remark or other dose. An excerpt weighted towards active compounds, which were near 2.5% of everything screened. Calls come from the whole dose curve; as a rule, active = well fitted curve in the direction sought with a large enough effect; inconclusive = small, poorly fitted or top-dose-only effect, or another doubt; inactive = no such curve, though single readings can be large; an effect the other way counts as inactive or inconclusive. Potency is the fitted concentration of half-maximal effect.
SMILES,Pol eta inh,L3MBTL1 block,POLB inh,APE1 inh-1,POLI inh,Pol kappa inh,DNA dye displace,EndoIV counter,APE1 inh-2,APE1 FP
O=C1[C@H](Cc2ccccc2)NC/C=C\C[C@H](c2ccc(Cl)cc2)N1Cc1ccc(Cl)cc1,.,.,.,.,7%,-22%,.,.,.,.
O=C(CSC1CC(=O)N(CC(c2ccccc2)c2ccccc2)C1=O)Nc1ccc(Cl)cc1 (stereo not drawn),-5%,-3%,11%,?,12%,-13%,48%,?,?,13%
Cc1nc(-c2ccc(C(=O)N3CCOCC3)cc2)cs1,-18%,12%,-2%,1%,13%,-6%,.,.,.,.
CCC(=O)N1CCc2cc(Br)cc(S(=O)(=O)N3CCC(C(=O)Nc4ccccc4F)CC3)c21,-11%,.,-13%,.,-19%,1%,.,.,.,.
[O][C@H]1[C@@H](O)[C@@H](CO)O[C@@H](O[C@@H]2[C@@H]3OC[C@H]2O[C@H](O[C@@H]2[C@@H](O)[C@H](C[C@@H]4[C@@H]5OC[C@H]4O[CH][C@@H]5O)O[C@H](CO)[C@@H]2OS(=O)(=O)O)[C@@H]3OS(=O)(=O)O)[C@@H]1O,.,.,.,10µM*,.,32µM*,-12%[57.1 µM],13%[57.1 µM],7.1µM*,-29%[57.1 µM]
Cc1nc2n(c(=O)c1CCN1CCC(c3noc4cc(F)ccc34)CC1)CCC[C@@H]2O,.,.,.,.,7%,11%,.,.,.,.
COc1ccc(OCc2cc(C(=O)O)c(C)o2)cc1,.,?,?,25µM*,.,.,.,.,40µM*,.
CCOC(=O)c1cnc2c(ccc3ccccc32)c1Nc1ccc(OC)cc1OC,-11%,.,1%,.,13%,-7%,.,.,.,.
Cc1nc(N=Nc2cc(S(=O)(=O)O)c3cc([N+](=O)[O-])cc(S(=O)(=O)O)c3c2)c(COP(=O)(O)O)c(C=O)c1O,0.63µM*,.,2.8µM*,2.5µM*,5µM*,9.5µM*,.,25µM*,1.1µM*,.
Cc1ccc(NC(=O)CSc2nc(NS(=O)(=O)c3ccccc3)cc(=O)[nH]2)cc1,22µM*,.,22µM*,?,?,22µM*,.,.,-38%,.
CN(C)CCC=C1c2ccccc2C=Cc2ccccc21,0%,-7%,-8%[57.1 µM],2%,-16%,2%[60.1 µM],.,-12%[57.1 µM],-13%,.
COc1cc(/C=N/NC(=O)C2=NNC(=O)C2C)ccc1O (stereo not drawn),-12%,.,5%,0%,6%,-3%,.,.,.,.
CC(=O)[C@]1(O)Cc2c(O)c3c(c(O)c2[C@@H](O[C@H]2C[C@H](N)[C@H](O)[C@H](C)O2)C1)C(=O)c1ccccc1C3=O,14µM*,.,14µM*,20µM*,7.9µM*,27µM*,i,i,16µM*,2.8µM*
O=C(NCc1cccn1Cc1ccccc1)Nc1cccc(C(F)(F)F)c1,-12%,.,-24%,.,?,-6%,.,.,.,.
Cc1c(C#N)c(NC(=O)COC(=O)c2cc(Cl)c3c(c2)OCCCO3)n(Cc2ccco2)c1C,.,.,.,.,-24%,-9%,.,.,.,.
O=C1NN(c2cccc(Br)c2)C(=O)/C1=C\c1ccc(O)cc1,?,.,?,8%,?,-3%,.,.,.,.
COc1ccc(CNC(=O)Nc2cc(C)cc(C)c2)cc1,-1%,-3%,32µM*,-45%,20%,-1%,-1%,5%,-5%[24.4 µM],3%
COc1ccccc1-c1ccc(SCC(=O)NCCc2ccccc2)nn1,-22%,7%,24%,-1%,167%,10%,.,.,.,.
O=C(Nc1ccnn1C1CCN(Cc2ccc(CO)o2)CC1)c1cccc(F)c1,4%,.,.,.,.,.,.,.,.,.
C/C=C\C=C/C(=O)Nc1cccc(C2=NOC3(C2)C[C@@H](C(N)=O)N(C(=O)/C=C/C=C\C)C3)c1 (stereo partly drawn),7.9µM*,.,6.3µM*,35µM*,10µM*,20µM*,.,.,?,.
Cc1ccc(/C=C2\SC(=S)N(c3cccnc3)C2=O)o1,-16%,.,3%,16µM*,?,50µM*,?,5%,-10%[24.4 µM],6%
Cc1cc(O)c(C(C)C)cc1N=Cc1ccc(N(C)C)cc1,-21%,.,.,.,?,-13%,.,.,.,.
CCOc1ccc(/C=N/N2CCN(Cc3ccccc3)CC2)cc1,-18%,?,27%,13%,104%,-4%,.,.,.,.
N#C/C(=C\c1ccc(OCc2ccc(Cl)cc2Cl)cc1)c1nc2ccccc2[nH]1,-12%,.,11%,.,43%,-12%,.,.,.,.
CCc1ccc(NC(=O)CSc2nc(NS(=O)(=O)c3ccccc3)cc(=O)[nH]2)cc1,-21%,?,20µM*,7.9µM*,29%,-7%,3%,16%,-10%[24.4 µM],0%
SMILES,Pol eta inh,L3MBTL1 block,POLB inh,APE1 inh-1,POLI inh,Pol kappa inh,DNA dye displace,EndoIV counter,APE1 inh-2,APE1 FP
Cc1cccc(NC(=O)C(C)Sc2nc3nc(C)cc(C)n3n2)c1 (stereo not drawn),-17%,7%,.,10%,68%,-21%,.,.,.,.
COc1ccc(NC(=O)CSc2nc(O)cc(=O)[nH]2)c(OC)c1,-8%,.,-30%,1%,2%,1%,.,.,.,.
Oc1ccc(CN2CCc3ccccc3C2)c2cccnc12,-12%,.,4%,7%,33%,-5%,.,.,.,.
CC(N=Cc1cccc(O)c1O)c1ccccc1 (stereo not drawn),?,.,2.5µM*,14µM*,8.9µM*,13µM*,5%,13%,-7%[24.4 µM],-3%
c1ccc2cnccc2c1,.,.,.,.,22%,-5%,.,.,.,.
[N-]=[N+]=Nc1ccc(C(=O)CSC[C@H](NC(=O)CC[C@H](N)C(=O)O)C(=O)NCC(=O)O)cc1,?,.,?,?,28µM*,?,.,-23%[57.1 µM],-61%,.
